Measurements as given in PubChem BioAssay (NCI).
This is part of a sample that, as a whole, favours compounds with a hit. Of some 83,000 tested, about 20% had one in any assay.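 48-hour exposure, single concentration, 96-well plates; percent growth endpoint where 0 means no net growth. Active: below 10.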 The source made the active and inactive calls.

Assays:
Experiment in all cases: NCI-60 one-dose screen, 48 h (100 = growth as untreated, 0 = no growth, -100 = all killed)
Conditions in all cases: 10 µM unless noted
NCI-H23 lung = system: NCI-H23 lung
NCI-H226 lung = system: NCI-H226 lung
NCI-H322M lung = system: NCI-H322M lung
HOP-62 NSCLC = system: HOP-62 NSCLC
NCI-H460 lung = system: NCI-H460 lung
HOP-92 NSCLC = system: HOP-92 NSCLC
NCI-H522 lung = system: NCI-H522 lung
A549/ATCC NSCLC = system: A549/ATCC NSCLC
786-0 renal = system: 786-0 renal
COLO 205 colon = system: COLO 205 colon
DU-145 prostate = system: DU-145 prostate
K-562 leukemia = system: K-562 leukemia
MDA-MB-231 breast = system: MDA-MB-231 breast
RXF 393 renal = system: RXF 393 renal
SF-268 CNS = system: SF-268 CNS
SF-295 CNS = system: SF-295 CNS
SF-539 CNS = system: SF-539 CNS
UACC-257 melanoma = system: UACC-257 melanoma
M14 melanoma = system: M14 melanoma
MALME-3M melanoma = system: MALME-3M melanoma

Measured: growth

Cn1cc(-c2nc(-c3c[nH]c4ncccc34)cs2)c2cc(F)ccc21
active: K-562 leukemia 6.15%
inactive: NCI-H23 lung 40.8% | NCI-H226 lung 62.3% | NCI-H322M lung 35.1% | HOP-62 NSCLC 65.3% | NCI-H460 lung 24.6% | HOP-92 NSCLC 13.3% | NCI-H522 lung 22% | A549/ATCC NSCLC 36.3% | 786-0 renal 41.3% | COLO 205 colon 49.4% | DU-145 prostate 64.4% | MDA-MB-231 breast 20% | RXF 393 renal 43.8% | SF-268 CNS 44.4% | SF-295 CNS 19.9% | SF-539 CNS 53.9% | UACC-257 melanoma 53.3% | M14 melanoma 20.5%

Nc1c(Cl)cc(N=Nc2ccccc2)cc1Cl
inactive: NCI-H23 lung 88% | NCI-H226 lung 55.2% | NCI-H322M lung 86.7% | HOP-62 NSCLC 91.4% | NCI-H460 lung 65.1% | HOP-92 NSCLC 57.7% | NCI-H522 lung 96.8% | A549/ATCC NSCLC 88.2% | 786-0 renal 101% | COLO 205 colon 97.5% | DU-145 prostate 101% | K-562 leukemia 92.5% | MDA-MB-231 breast 84.2% | RXF 393 renal 108% | SF-268 CNS 102% | SF-295 CNS 89.7% | SF-539 CNS 103% | UACC-257 melanoma 100% | M14 melanoma 105%

C/C(=N\Nc1ccc2ccccc2n1)c1ccccn1
active: NCI-H226 lung 0.47% | NCI-H322M lung -12% | HOP-62 NSCLC 5.02% | NCI-H460 lung 0.889% | HOP-92 NSCLC -10.9% | NCI-H522 lung -16.4% | A549/ATCC NSCLC 4.55% | 786-0 renal 6.89% | COLO 205 colon 0.767% | K-562 leukemia 2.37% | MDA-MB-231 breast -5.17% | RXF 393 renal 9.99% | SF-268 CNS -3.84% | SF-539 CNS -44.2% | UACC-257 melanoma -22.6% | M14 melanoma -24.6%
inactive: NCI-H23 lung 23.3% | DU-145 prostate 13.1%

Cn1cc(-c2nc(-c3c[nH]c4ncccc34)cs2)c2ccccc21
inactive: NCI-H23 lung 63.4% | NCI-H226 lung 85.7% | NCI-H322M lung 52.6% | HOP-62 NSCLC 92.9% | NCI-H460 lung 35.8% | HOP-92 NSCLC 42.6% | NCI-H522 lung 84% | A549/ATCC NSCLC 90.6% | 786-0 renal 90.5% | COLO 205 colon 85.9% | DU-145 prostate 99.9% | K-562 leukemia 65.5% | MDA-MB-231 breast 42.9% | RXF 393 renal 84.3% | SF-268 CNS 99.3% | SF-295 CNS 98% | SF-539 CNS 99.9% | UACC-257 melanoma 95.5% | M14 melanoma 81.1%

Cn1cc(-c2csc(-c3cn(C(=O)OC(C)(C)C)c4ccc(Br)cc34)n2)c2cccnc21
inactive: NCI-H23 lung 92.2% | NCI-H226 lung 101% | NCI-H322M lung 88.9% | HOP-62 NSCLC 99.2% | NCI-H460 lung 62.3% | HOP-92 NSCLC 98.7% | NCI-H522 lung 96.3% | A549/ATCC NSCLC 78.5% | 786-0 renal 99.9% | COLO 205 colon 86% | DU-145 prostate 108% | K-562 leukemia 97.6% | MDA-MB-231 breast 75.3% | RXF 393 renal 88.5% | SF-268 CNS 94.7% | SF-295 CNS 79.8% | SF-539 CNS 106% | UACC-257 melanoma 114% | M14 melanoma 104%

Cc1cccc2c1NC(=O)[C@@]21[C@H](C(=O)c2ccccc2)[C@]2(C(=O)Nc3ccccc32)[C@H]2CCCN21
inactive: NCI-H23 lung 38.4% [100 µM] | NCI-H226 lung 13% [100 µM] | NCI-H322M lung 48.8% [100 µM] | NCI-H460 lung 12.3% [100 µM] | NCI-H522 lung 17% [100 µM] | A549/ATCC NSCLC 15% [100 µM] | 786-0 renal 15.3% [100 µM] | COLO 205 colon 33.1% [100 µM] | DU-145 prostate 40% [100 µM] | K-562 leukemia 30.4% [100 µM] | MDA-MB-231 breast 14.5% [100 µM] | SF-268 CNS 34.3% [100 µM] | SF-295 CNS 23.7% [100 µM] | M14 melanoma 46.1% [100 µM]
active: HOP-62 NSCLC 4.33% [100 µM] | HOP-92 NSCLC -25.2% [100 µM] | RXF 393 renal -23.9% [100 µM] | SF-539 CNS 6.13% [100 µM]

Fc1ccc2[nH]cc(-c3nc(-c4c[nH]c5ncccc45)cs3)c2c1
inactive: NCI-H23 lung 43.7% | NCI-H226 lung 47.4% | NCI-H322M lung 74.6% | HOP-62 NSCLC 47.6% | HOP-92 NSCLC 24.3% | A549/ATCC NSCLC 31.1% | 786-0 renal 41.5% | COLO 205 colon 45.1% | DU-145 prostate 30.5% | K-562 leukemia 16.9% | MDA-MB-231 breast 44.4% | RXF 393 renal 55% | SF-268 CNS 48.9% | SF-295 CNS 17.8% | SF-539 CNS 27.3% | UACC-257 melanoma 53.8% | M14 melanoma 46.1%
active: NCI-H460 lung 9.85% | NCI-H522 lung -7.49%

COc1ccc2c(c1)c(-c1nc(-c3c[nH]c4ncccc34)cs1)cn2C
inactive: NCI-H23 lung 71.8% | NCI-H226 lung 80.6% | NCI-H322M lung 46.6% | HOP-62 NSCLC 90.4% | NCI-H460 lung 40.1% | HOP-92 NSCLC 60.7% | NCI-H522 lung 77.9% | A549/ATCC NSCLC 81.7% | 786-0 renal 70.1% | COLO 205 colon 83.7% | DU-145 prostate 72.5% | K-562 leukemia 41% | MDA-MB-231 breast 55.3% | RXF 393 renal 57.2% | SF-268 CNS 97% | SF-295 CNS 86% | SF-539 CNS 66.2% | UACC-257 melanoma 85.1% | M14 melanoma 63.7%

Cc1c(C)c2c(c(C)c1NC(=O)CCCCCCC(=O)O)CCC(C)(CCCC(C)CCCC(C)CCCC(C)C)O2 (centres undefined)
inactive: NCI-H23 lung 85.7% | NCI-H226 lung 95.2% | NCI-H322M lung 91.7% | HOP-62 NSCLC 109% | NCI-H460 lung 69.7% | HOP-92 NSCLC 82% | NCI-H522 lung 52% | A549/ATCC NSCLC 20.4% | 786-0 renal 75.2% | COLO 205 colon 98.4% | DU-145 prostate 86.1% | K-562 leukemia 39.2% | MDA-MB-231 breast 101% | RXF 393 renal 98.9% | SF-268 CNS 78.3% | SF-295 CNS 71.4% | SF-539 CNS 89.9% | UACC-257 melanoma 95.2% | M14 melanoma 82.7%

O=C(NC(Cc1cn(Cc2ccccc2)cn1)C(=O)O)OCC1c2ccccc2-c2ccccc21 (centres undefined)
inactive: NCI-H23 lung 98.7% | NCI-H226 lung 102% | NCI-H322M lung 106% | HOP-62 NSCLC 101% | NCI-H460 lung 115% | HOP-92 NSCLC 107% | NCI-H522 lung 84.2% | A549/ATCC NSCLC 104% | 786-0 renal 102% | COLO 205 colon 110% | DU-145 prostate 113% | K-562 leukemia 88.8% | MDA-MB-231 breast 133% | RXF 393 renal 117% | SF-268 CNS 107% | SF-539 CNS 94.6% | UACC-257 melanoma 99.1% | M14 melanoma 99.8%

COc1ccc2[nH]cc(-c3nc(-c4c[nH]c5ncccc45)cs3)c2c1
active: COLO 205 colon -10.2% | RXF 393 renal 1.36% | UACC-257 melanoma -57%
inactive: NCI-H23 lung 48.3% | NCI-H226 lung 53.2% | NCI-H322M lung 44.5% | HOP-62 NSCLC 53.5% | NCI-H460 lung 21.8% | HOP-92 NSCLC 25.9% | NCI-H522 lung 31.3% | A549/ATCC NSCLC 22.4% | 786-0 renal 16.2% | DU-145 prostate 47.1% | K-562 leukemia 18.3% | MDA-MB-231 breast 39.1% | SF-268 CNS 58.8% | SF-295 CNS 10.6% | SF-539 CNS 25.2% | M14 melanoma 16.1%

Cn1c(=O)c2c(ncn2CCC(=O)Nc2ccc(F)cc2)n(C)c1=O
inactive: NCI-H23 lung 100% | NCI-H226 lung 109% | NCI-H322M lung 105% | HOP-62 NSCLC 92.6% | NCI-H460 lung 108% | HOP-92 NSCLC 95.5% | NCI-H522 lung 90.3% | A549/ATCC NSCLC 89.5% | 786-0 renal 95.1% | DU-145 prostate 105% | K-562 leukemia 96% | MALME-3M melanoma 114% | MDA-MB-231 breast 102% | RXF 393 renal 115% | SF-268 CNS 103% | SF-295 CNS 105% | SF-539 CNS 96.9% | M14 melanoma 97.8%
